Only some compounds are listed: those with a hit (about 1.5% of all), similar ones and a draw of the others.
Hsp70 act: transcriptional activators of Hsp70 | AID 1203 | HeLa Hsp70 promoter luciferase reporter, luminescence; scaled: vehicle 0, proteasome-inhibitor control 100% | 0.04% of 200,000 active | activation, % at 10 µM;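 active = activation above the mean across all tested compounds plus 3 SD, cutoff set per campaign, cut at about 5.5% in these data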
Insulin prom up: MIN6 insulin promoter up-regulation. z-score at 5 µM. MIN6 insulin promoter-GFP reporter, high-content imaging; stronger effect = higher value. 0.3% of 190,000 active;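 active = z-score above 3 at 5 µM with at least 500 cells counted in the well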
S1P3 antag: blocks the human S1P3 receptor; Q99500; CHO S1P3 NFAT-BLA reporter, FRET fluorescence, antagonist mode; inhibition, % at 4.98 µM; 0.27% of 170,000 active; AID 485;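 active = inhibition above the plate cutoff, the mean inhibition of test wells on that plate plus 3 SD, cut at about 28% in these data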;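 also: cells challenged with S1P at its EC80 of 0.8 µM; blue over green emission ratio from cleaved BLA substrate after 4 h stimulation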
Target sequence (Q99500 whole entry, looked up): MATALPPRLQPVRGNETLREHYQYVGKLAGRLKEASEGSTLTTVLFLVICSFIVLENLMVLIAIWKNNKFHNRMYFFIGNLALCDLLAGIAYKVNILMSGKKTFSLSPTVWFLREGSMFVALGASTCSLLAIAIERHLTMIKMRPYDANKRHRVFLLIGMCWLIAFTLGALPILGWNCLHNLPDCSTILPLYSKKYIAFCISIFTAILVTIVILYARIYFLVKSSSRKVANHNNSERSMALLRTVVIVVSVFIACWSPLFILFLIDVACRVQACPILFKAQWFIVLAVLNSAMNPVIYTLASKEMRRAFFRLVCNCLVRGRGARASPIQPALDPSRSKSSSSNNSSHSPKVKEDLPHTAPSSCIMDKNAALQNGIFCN
S1P4 antag: human S1P4 receptor antagonism. inhibition, % at 4.98 µM. 0.26% of 220,000 active. S1P4-expressing cells, antagonist mode, reporter read-out. O95977; in the data active = inhibition above about 29%
S1P4 agonist: agonists of human S1P4 receptor | O95977 | S1P4-expressing cell line, agonist reporter assay | activation, % at 4.98 µM | 0.35% of 220,000 active; in the data active = activation above about 11%
INS promoter inh: TRM-6 insulin promoter activity inhibition. TRM-6 cells (human fetal islet line), insulin promoter-eGFP reporter, imaging; reporter expression induced with tamoxifen. inhibition, % at 2 µM. 0.9% of 130,000 active. AID 1273;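 active = inhibition above the mean plus 3 SD, with well images judged a real hit on visual review, cut at about 60% in these data, passing the limit was not always enough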
A number is an active result; n = inactive; x = no result given.

SMILES	Hsp70 act	Insulin prom up	S1P3 antag	S1P4 antag	S1P4 agonist	INS promoter inh
CNC(=O)c1ccc(-c2sc3nc(N4CCOCC4)c4c(c3c2N)CC(C)(C)OC4)o1	n	3.23	x	n	n	n
Cc1ccc(CN2CCNC(=O)C2CC(=O)N(C)C(C2CC2)C2CC2)o1 (stereo not given)	n	n	n	n	n	x
CCOC(=O)c1ccc(CSc2nnc(-c3ccncc3)n2N)cc1	n	3.8	n	n	n	n
Clc1nn2cnnc2c2ccccc12	n	n	n	n	n	x
COC(=O)NCC(c1ccco1)N1CCN(c2ccc(OC)cc2)CC1 (stereo not given)	n	n	n	n	n	x
COC(=O)c1ccccc1NC(=O)CSc1nc(-c2ccco2)cc(C(F)(F)F)n1	n	n	n	n	n	x
Cc1cc(C)c(C(N)=O)c(Nc2cccc(Cl)c2C)n1	n	n	55.0	n	n	n
O=C(CN1C(=O)c2ccccc2C1=O)Nc1sc2c(c1C(=O)NCc1ccco1)CCCC2	n	n	x	n	n	92.3
O=C(NCCc1ccc(F)cc1)N1CCOCC1	n	n	n	n	n	83
CCCn1c(Nc2nc3ccccc3n2C)nc2ccccc21	n	n	58	n	n	x
COC(=O)c1sc(C(C)(C)C)cc1CSc1ccccc1	x	n	n	n	n	x
Cc1cccc(-n2c3nc(=O)[nH]c(=O)c-3cc3c(C)nn(-c4ccccc4)c32)c1	n	n	n	n	n	62
COCC(C)NC(C(=O)Nc1ccc(C)c(Cl)c1)c1ccccc1 (stereo not given)	n	n	x	n	n	n
NC(=O)CC[C@@H]1NC(=O)[C@H](Cc2ccccc2)NC(=O)[C@H](Cc2ccc(O)cc2)NC(=O)[C@@H](N)CSSC[C@@H](C(=O)N2CCC[C@H]2C(=O)N[C@@H](CCCN=C(N)N)C(=O)NCC(N)=O)NC(=O)[C@H](CC(N)=O)NC1=O	n	n	n	n	n	n
CCOC(=O)c1ccc(NC(=O)COc2ccc(S(=O)(=O)NC(C)CC)cc2)cc1 (stereo not given)	n	3.1	x	n	n	n
C(=Nc1ccc(Nc2ccccc2)cc1)c1ccc2ccccc2c1	n	n	n	n	n	64
CCCCN(C)C(=O)c1cn(C)c2ccc(S(=O)(=O)N(C)C)cc2c1=O	n	n	87	n	n	x
Cc1cc(NC(=O)C23CCC(C)(c4nc5cc(Cl)c(Cl)cc5nc42)C3(C)C)no1 (stereo not given)	n	x	n	n	n	n
O=C1CC(N2CCN(C/C=C/c3ccccc3)CC2)C(=O)N1Cc1cccs1 (stereo not given)	n	n	n	n	n	n
CC(C)(C)C1CCc2onc(C(=O)NCc3ccc(F)cc3)c2C1 (stereo not given)	n	n	64	n	n	x
COc1ccc2c3c(cccc13)NN=C2C	n	x	n	n	n	79
COCn1c(-c2ccc(OC)cc2)nc2ccccc21	n	n	x	n	n	92
CC(=O)Nc1cccc(NC(=O)CSc2nnnn2C)c1	n	n	70.2	n	n	n
COc1cc2c(cc1OC)-c1cc(OCc3ccccc3Cl)nc(=O)n1CC2	n	n	x	n	n	66
Cc1cccc(/C=N/NC(=O)C2CCCNC2=O)c1 (stereo not given)	n	n	n	n	n	n
SMILES	Hsp70 act	Insulin prom up	S1P3 antag	S1P4 antag	S1P4 agonist	INS promoter inh
Nc1sc2c(c1C(=O)NC1CCS(=O)(=O)C1)CCC2 (stereo not given)	n	x	n	n	n	n
C/C(Cc1ccccc1)=N\NC(=O)CNC(=O)COc1ccccc1	x	n	n	n	n	x
CC(=O)Nc1nc(=O)c2ccccc2s1	n	n	n	n	n	x
CCC(=O)N1CCC2(CC1)Oc1ccc(Cl)cc1C(=O)C21CC(c2ccc(Cl)cc2)=NO1 (stereo not given)	x	n	x	x	x	x
COC(=O)c1cc2occc2n1Cc1c(F)cccc1Cl	n	3.1	n	n	n	x
Cc1ccccc1C(=O)N1CCN(c2ccc(NC(=O)c3ccco3)cc2Cl)CC1	n	n	n	n	n	85
COc1ccc(N(CC(=O)Nc2nccs2)S(=O)(=O)c2c(C)[nH]c(=O)[nH]c2=O)cc1	n	n	n	n	n	79
Cc1nc2c(oc3ccccc32)c(=O)o1	n	4.2	n	n	n	n
COc1ccc(CCN2C(=O)CS/C2=N/NC(=O)c2ccccc2F)cc1OC	n	n	n	n	n	n
O=C(NCC1CCCO1)C1c2ccccc2C(=O)N1C1CCCCCC1 (stereo not given)	n	n	n	n	n	n
CC1CCCCN1C(=O)Cn1cc(C(=O)c2ccco2)c2ccccc21 (stereo not given)	n	n	95.9	n	n	n
CC(=O)c1ccc(Nc2nc(=O)c3cccnc3s2)cc1	n	n	x	n	n	79
CC(=O)c1cccc(Nc2nc(=O)c3cccnc3s2)c1	n	n	x	n	n	n
CCn1cc(C(=O)NCCN(C)CCc2ccccc2)c(=O)c2cc(S(=O)(=O)N(C)C)ccc21	n	3.9	n	n	n	n
COc1ccc(C2=NN(CC(=O)NCc3ccco3)C(=O)CC2)cc1	n	n	n	n	n	n
CN(CC(=O)NC1CCCCCC1)S(=O)(=O)c1ccc2c(c1)n(C)c(=O)c(=O)n2C	n	n	x	n	n	x
Cc1nnc(SCCn2c(N3CCCCC3)nc3c2c(=O)n(C)c(=O)n3C)s1	n	x	n	n	n	n
CCOc1ccc(C(=O)NC2=NCCS2)cc1	n	n	n	n	n	83
O=C(CCCN1C(=O)c2ccccc2C1=O)Nc1sc2c(c1C(=O)NCc1ccco1)CCC2	n	n	n	n	n	n
Cc1ccc(NCc2cccnc2)c(Br)c1	n	n	n	n	n	67
COc1ccccc1Cn1c(=O)c2ccccc2n2c(Sc3ncnc4sccc34)nnc12	n	n	n	n	n	78.6
Cc1cc(=O)[nH]c(N/N=C/c2ccc(Br)s2)n1	n	n	n	n	n	n
CCN(CC)C(=O)C1CCCN(Cc2nc(-c3cccs3)no2)C1 (stereo not given)	n	n	n	n	n	x
Fc1ccccc1-c1nc(NCCCN2CCOCC2)c2ccccc2n1	n	n	n	n	n	n
O=C(Nc1ccccc1)c1ccc(S(=O)(=O)N(CCO)CCO)cc1	n	n	n	n	n	77
SMILES	Hsp70 act	Insulin prom up	S1P3 antag	S1P4 antag	S1P4 agonist	INS promoter inh
Cc1cc(C)c(NC(=O)CN2CCN(C)CC2)c(C)c1	x	n	79.1	x	x	x
O=C(/C=C/c1ccc(Br)cc1)c1ccc(NC(=O)c2ccco2)cc1	n	n	n	n	n	n
O=C(N/N=C/c1cccc([N+](=O)[O-])c1)C1CC(=O)N(c2ccc(F)cc2)C1 (stereo not given)	n	n	n	n	n	x
C=C(C)C(=O)N1CC2(CC(c3cccc(NC(=O)/C(C)=C\C)c3)=NO2)C[C@H]1C(N)=O (stereo not given in full)	x	n	x	x	x	x
COc1ccc(-c2cn3ccccc3n2)cc1	x	n	n	n	n	x
CCCCCCCN1N=C(C)C(C(=O)c2ccccc2)C1=O (stereo not given)	n	n	x	n	n	n
CCc1cccc(NC(=O)CCSCCC(=O)Nc2cccc(CC)c2)c1	n	n	x	n	n	n
CC1(C)OC(=O)C(=CNCC(O)c2ccccc2)C(=O)O1 (stereo not given)	n	n	n	n	n	n

High-throughput results (PubChem)
